Laboratory results taken from publication PMC7862700, “An all-to-all approach to the identification of sequence-specific readers for epigenetic DNA modifications on cytosine”.

What was measured:
Assay in all cases: DAPPL (digital affinity profiling via proximity ligation, sequencing); 10 mM Tris-HCl pH 7.5, 50 mM NaCl, 1 mM DTT, 4% glycerol, room temperature, 30 min; GST-TFs on glutathione beads, 16-mer random dsDNA library, 0.1% formaldehyde crosslink after washing; high values mean tight binding
FEV = target: T1, FEV (Homo sapiens, UniProt Q99581 1-238); details: protein: recombinant; tags: N-terminal GST; dsDNA, one strand shown
T1 sequence: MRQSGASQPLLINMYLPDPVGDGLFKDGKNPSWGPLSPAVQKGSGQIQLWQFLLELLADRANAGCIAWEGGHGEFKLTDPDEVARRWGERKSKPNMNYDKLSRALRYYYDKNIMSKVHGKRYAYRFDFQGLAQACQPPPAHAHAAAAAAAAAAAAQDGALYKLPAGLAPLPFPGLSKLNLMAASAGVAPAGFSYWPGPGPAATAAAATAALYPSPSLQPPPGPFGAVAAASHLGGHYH
Method in brief: (§1)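 Yeast served to express human transcription factors as GST fusions, which were then captured on glutathione beads and labelled with DNA barcodes. Pooled with a tag-only sample, they were incubated with 200 nmole of a 16-mer random double-stranded DNA library for 30 min at room temperature in Tris/NaCl/DTT/glycerol buffer, washed, crosslinked with 0.1% formaldehyde, ligated by proximity, amplified by PCR and sequenced. Dividing each hexamer's read frequency for a factor by its frequency for the tag-only sample gives the binding signal.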

ETV5 = ETV5 (Homo sapiens, UniProt P41161 1-510); details: protein: recombinant; tags: N-terminal GST; dsDNA, one strand shown
Chain of ETV5 (P41161 whole entry): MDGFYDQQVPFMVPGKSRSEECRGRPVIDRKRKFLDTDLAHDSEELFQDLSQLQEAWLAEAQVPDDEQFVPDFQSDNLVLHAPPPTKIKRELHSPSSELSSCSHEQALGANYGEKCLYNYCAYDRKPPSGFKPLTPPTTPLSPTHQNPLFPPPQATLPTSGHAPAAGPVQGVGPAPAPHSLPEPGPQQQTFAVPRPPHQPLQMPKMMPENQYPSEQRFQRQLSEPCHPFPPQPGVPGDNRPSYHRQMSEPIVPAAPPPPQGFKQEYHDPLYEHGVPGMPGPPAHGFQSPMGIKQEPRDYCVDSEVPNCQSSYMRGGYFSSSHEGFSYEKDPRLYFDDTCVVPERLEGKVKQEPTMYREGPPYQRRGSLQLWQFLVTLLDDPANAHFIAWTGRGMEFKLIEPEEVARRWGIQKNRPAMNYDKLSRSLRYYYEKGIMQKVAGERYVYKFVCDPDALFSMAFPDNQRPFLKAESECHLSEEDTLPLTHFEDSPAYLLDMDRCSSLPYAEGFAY
Method in brief: as §1

HSF1 = HSF1 (Homo sapiens, UniProt Q00613 1-529); details: protein: recombinant; tags: N-terminal GST; chain copies: 3; dsDNA, one strand shown
Chain of HSF1 (Q00613 whole entry): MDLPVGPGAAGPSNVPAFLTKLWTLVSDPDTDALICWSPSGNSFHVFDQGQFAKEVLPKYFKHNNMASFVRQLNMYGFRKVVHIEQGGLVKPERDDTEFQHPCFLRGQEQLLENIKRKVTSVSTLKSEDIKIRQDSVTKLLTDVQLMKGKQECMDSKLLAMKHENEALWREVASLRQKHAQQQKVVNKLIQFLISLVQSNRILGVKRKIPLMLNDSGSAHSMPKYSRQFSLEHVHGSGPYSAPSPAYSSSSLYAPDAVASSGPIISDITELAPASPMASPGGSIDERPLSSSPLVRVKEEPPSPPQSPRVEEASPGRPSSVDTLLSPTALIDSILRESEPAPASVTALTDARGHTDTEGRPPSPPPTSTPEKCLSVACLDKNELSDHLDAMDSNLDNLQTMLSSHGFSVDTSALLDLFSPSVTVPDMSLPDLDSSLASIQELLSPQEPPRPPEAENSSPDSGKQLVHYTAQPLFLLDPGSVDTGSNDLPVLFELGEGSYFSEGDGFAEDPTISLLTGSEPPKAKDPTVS
Method in brief: as §1

SPIC = target: T2, SPIC (Homo sapiens, UniProt Q8N5J4 1-248); details: protein: recombinant; tags: N-terminal GST; dsDNA, one strand shown
T2 sequence: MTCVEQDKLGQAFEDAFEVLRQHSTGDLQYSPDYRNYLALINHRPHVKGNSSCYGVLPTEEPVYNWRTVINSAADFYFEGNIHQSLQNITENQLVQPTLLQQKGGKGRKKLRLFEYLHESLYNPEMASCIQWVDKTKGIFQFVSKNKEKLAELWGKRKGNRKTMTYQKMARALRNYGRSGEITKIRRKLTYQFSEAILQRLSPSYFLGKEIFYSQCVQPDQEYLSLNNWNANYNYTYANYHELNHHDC
Method in brief: as §1

ELF4 = ELF4 (Homo sapiens, UniProt Q99607 1-663); details: protein: recombinant; tags: N-terminal GST; dsDNA, one strand shown
Chain of ELF4 (Q99607 whole entry): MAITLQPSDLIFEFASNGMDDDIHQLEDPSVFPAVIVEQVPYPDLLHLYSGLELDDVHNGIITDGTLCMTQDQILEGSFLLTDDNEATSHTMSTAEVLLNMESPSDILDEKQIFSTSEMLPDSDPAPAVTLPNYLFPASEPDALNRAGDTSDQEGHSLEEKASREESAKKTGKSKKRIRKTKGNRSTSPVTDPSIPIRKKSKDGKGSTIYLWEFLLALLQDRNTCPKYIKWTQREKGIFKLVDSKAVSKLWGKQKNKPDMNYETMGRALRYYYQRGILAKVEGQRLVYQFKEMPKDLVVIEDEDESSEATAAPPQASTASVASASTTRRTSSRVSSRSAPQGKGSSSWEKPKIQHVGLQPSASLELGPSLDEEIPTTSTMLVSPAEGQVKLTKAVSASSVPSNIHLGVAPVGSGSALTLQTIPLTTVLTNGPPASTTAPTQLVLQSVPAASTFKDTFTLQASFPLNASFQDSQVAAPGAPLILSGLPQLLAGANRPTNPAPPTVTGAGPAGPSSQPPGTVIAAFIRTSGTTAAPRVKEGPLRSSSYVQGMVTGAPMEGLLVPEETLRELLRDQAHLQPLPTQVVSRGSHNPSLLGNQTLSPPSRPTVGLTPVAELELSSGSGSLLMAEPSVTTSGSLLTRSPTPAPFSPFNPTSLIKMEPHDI
Method in brief: as §1

ELK4 = target: T3, ELK4 (Homo sapiens, UniProt P28324-2 1-405); details: protein: recombinant; tags: N-terminal GST; dsDNA, one strand shown
T3 sequence: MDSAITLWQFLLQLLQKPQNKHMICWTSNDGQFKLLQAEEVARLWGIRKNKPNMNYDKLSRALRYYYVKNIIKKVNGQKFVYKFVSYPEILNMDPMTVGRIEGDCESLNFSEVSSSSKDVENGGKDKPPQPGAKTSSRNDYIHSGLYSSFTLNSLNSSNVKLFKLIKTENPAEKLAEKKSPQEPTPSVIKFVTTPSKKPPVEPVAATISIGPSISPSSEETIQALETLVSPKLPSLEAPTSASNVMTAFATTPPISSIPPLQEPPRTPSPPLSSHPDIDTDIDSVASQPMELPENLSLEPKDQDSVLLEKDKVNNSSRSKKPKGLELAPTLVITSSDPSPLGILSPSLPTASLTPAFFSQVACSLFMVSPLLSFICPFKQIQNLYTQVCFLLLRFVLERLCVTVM
Method in brief: as §1

ETV2 = target: T4, ETV2 (Homo sapiens, UniProt O00321 1-342); details: protein: recombinant; tags: N-terminal GST; dsDNA, one strand shown
T4 sequence: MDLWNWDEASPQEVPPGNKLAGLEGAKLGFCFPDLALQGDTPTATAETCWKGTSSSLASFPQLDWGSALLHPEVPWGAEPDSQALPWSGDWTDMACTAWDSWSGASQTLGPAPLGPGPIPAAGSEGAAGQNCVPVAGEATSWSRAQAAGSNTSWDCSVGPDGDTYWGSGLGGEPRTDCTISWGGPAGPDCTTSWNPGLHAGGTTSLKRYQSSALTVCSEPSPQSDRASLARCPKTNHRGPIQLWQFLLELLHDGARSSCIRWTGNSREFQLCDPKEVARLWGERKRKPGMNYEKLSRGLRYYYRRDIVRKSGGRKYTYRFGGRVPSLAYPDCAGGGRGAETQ
Method in brief: as §1

ELF3 = target: T5, ELF3 (Homo sapiens, UniProt P78545 1-371); details: protein: recombinant; tags: N-terminal GST; dsDNA, one strand shown
T5 sequence: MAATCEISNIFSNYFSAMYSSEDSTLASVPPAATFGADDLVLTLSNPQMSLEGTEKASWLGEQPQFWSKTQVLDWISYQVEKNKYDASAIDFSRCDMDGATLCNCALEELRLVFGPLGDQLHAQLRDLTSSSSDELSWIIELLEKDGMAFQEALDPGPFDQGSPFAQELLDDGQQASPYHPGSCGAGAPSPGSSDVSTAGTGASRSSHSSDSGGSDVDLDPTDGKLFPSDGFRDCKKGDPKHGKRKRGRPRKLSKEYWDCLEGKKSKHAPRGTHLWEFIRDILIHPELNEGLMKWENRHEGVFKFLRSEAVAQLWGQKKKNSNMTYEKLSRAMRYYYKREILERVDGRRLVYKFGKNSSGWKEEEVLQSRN
Method in brief: as §1

CRX = CRX (Homo sapiens, UniProt O43186 1-299); details: protein: recombinant; tags: N-terminal GST; dsDNA, one strand shown
Chain of CRX (O43186 whole entry): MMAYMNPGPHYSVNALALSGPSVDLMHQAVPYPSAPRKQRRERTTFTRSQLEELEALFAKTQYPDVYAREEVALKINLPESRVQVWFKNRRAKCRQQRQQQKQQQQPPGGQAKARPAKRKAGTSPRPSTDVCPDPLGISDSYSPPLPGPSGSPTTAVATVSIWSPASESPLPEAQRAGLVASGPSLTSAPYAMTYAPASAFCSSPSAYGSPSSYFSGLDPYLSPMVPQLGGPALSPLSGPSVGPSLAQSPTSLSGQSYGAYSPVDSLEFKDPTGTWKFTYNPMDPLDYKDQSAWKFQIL
Method in brief: as §1

ETV1 = ETV1 (Homo sapiens, UniProt P50549 1-477); details: protein: recombinant; tags: N-terminal GST; dsDNA, one strand shown
Chain of ETV1 (P50549 whole entry): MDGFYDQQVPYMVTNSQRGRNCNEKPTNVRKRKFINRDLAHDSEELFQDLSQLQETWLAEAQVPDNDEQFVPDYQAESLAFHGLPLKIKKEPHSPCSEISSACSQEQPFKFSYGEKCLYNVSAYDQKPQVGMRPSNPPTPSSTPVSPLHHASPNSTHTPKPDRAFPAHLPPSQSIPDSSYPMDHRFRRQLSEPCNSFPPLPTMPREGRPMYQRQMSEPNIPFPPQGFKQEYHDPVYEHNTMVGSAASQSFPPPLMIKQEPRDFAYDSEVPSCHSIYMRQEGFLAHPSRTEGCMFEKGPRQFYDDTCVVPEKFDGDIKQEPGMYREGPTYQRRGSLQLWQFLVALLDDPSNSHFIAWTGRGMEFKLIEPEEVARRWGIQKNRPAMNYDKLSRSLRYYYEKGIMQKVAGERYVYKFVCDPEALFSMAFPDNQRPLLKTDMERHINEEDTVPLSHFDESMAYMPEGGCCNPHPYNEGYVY
Method in brief: as §1

ERF = target: T6, ERF (Homo sapiens, UniProt P50548 1-548); details: protein: recombinant; tags: N-terminal GST; dsDNA, one strand shown
T6 sequence: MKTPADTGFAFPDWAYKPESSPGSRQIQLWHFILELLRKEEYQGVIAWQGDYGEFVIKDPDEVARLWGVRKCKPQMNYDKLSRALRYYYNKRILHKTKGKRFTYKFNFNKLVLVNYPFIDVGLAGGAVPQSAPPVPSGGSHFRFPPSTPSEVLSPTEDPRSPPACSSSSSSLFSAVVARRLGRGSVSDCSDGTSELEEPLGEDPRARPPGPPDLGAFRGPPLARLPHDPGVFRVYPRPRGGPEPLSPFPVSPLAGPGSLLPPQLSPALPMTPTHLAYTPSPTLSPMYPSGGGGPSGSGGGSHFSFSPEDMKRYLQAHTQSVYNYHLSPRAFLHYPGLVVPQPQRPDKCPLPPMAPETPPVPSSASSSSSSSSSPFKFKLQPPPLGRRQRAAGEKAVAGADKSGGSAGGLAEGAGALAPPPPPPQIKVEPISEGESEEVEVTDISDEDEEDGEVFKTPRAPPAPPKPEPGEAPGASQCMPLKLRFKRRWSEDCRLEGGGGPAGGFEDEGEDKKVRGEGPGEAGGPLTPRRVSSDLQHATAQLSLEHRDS
Method in brief: as §1

ETV3L = target: T7, ETV3L (Homo sapiens, UniProt Q6ZN32 1-361); details: protein: recombinant; tags: N-terminal GST; dsDNA, one strand shown
T7 sequence: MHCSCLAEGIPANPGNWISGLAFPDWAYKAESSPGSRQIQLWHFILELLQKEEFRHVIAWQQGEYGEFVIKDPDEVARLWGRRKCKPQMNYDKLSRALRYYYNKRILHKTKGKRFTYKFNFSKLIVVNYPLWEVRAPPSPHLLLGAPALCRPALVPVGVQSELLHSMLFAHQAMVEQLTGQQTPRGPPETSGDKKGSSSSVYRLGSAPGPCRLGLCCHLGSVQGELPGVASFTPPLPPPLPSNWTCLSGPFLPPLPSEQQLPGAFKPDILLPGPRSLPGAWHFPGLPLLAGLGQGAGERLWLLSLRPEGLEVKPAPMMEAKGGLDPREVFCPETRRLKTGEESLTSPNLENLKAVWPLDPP
Method in brief: as §1

ETS2 = target: T8, ETS2 (Homo sapiens, UniProt P15036 1-469); details: protein: recombinant; tags: N-terminal GST; dsDNA, one strand shown
T8 sequence: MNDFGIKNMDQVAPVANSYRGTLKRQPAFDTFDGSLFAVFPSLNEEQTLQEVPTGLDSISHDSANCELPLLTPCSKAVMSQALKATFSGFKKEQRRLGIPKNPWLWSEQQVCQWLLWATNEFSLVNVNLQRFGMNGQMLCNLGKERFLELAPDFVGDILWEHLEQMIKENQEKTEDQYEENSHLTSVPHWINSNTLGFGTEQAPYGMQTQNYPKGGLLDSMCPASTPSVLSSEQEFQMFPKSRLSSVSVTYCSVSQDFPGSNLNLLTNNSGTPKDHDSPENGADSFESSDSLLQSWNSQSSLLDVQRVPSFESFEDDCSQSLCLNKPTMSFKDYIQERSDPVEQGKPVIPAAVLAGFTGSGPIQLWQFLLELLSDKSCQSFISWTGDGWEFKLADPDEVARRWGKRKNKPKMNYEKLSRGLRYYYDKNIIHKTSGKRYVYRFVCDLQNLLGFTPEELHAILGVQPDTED
Method in brief: as §1

SPDEF = target: T9, SPDEF (Homo sapiens, UniProt O95238 1-335); details: protein: recombinant; tags: N-terminal GST; dsDNA, one strand shown
T9 sequence: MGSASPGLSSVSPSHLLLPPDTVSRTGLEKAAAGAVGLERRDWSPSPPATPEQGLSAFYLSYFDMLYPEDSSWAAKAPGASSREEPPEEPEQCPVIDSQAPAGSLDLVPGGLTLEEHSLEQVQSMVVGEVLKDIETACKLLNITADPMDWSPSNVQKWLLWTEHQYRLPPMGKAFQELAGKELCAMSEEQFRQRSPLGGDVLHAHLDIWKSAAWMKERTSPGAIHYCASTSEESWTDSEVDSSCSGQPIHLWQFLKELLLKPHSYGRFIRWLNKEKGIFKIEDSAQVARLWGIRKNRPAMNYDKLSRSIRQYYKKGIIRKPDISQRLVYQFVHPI
Method in brief: as §1

ETV7 = target: T10, ETV7 (Homo sapiens, UniProt Q9Y603 1-341); details: protein: recombinant; tags: N-terminal GST; dsDNA, one strand shown
T10 sequence: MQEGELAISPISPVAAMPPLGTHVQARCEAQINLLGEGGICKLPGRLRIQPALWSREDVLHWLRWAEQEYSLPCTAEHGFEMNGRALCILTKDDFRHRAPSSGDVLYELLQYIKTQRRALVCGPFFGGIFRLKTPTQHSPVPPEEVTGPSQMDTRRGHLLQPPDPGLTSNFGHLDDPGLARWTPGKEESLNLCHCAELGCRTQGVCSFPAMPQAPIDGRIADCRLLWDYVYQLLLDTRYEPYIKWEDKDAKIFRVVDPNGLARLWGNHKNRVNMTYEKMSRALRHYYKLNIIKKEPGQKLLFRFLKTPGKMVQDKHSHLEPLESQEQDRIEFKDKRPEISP
Method in brief: as §1

ELF5 = target: T11, ELF5 (Homo sapiens, UniProt Q9UKW6-2 1-255); details: protein: recombinant; tags: N-terminal GST; dsDNA, one strand shown
T11 sequence: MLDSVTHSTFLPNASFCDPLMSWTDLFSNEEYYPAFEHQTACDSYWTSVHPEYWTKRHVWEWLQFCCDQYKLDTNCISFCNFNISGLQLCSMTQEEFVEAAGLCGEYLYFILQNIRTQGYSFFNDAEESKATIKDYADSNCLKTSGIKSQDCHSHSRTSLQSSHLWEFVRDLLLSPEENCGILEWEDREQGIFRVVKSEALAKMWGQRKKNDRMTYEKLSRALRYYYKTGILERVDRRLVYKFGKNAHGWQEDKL
Method in brief: as §1

ETV3 = target: T12, ETV3 (Homo sapiens, UniProt P41162-2 1-143); details: protein: recombinant; tags: N-terminal GST; dsDNA, one strand shown
T12 sequence: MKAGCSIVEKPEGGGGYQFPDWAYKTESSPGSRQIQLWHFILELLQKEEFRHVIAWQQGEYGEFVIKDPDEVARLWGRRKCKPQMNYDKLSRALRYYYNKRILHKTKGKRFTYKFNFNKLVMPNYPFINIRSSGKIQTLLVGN
Method in brief: as §1

ETV6 = ETV6 (Homo sapiens, UniProt P41212 1-452); details: protein: recombinant; tags: N-terminal GST; dsDNA, one strand shown
Chain of ETV6 (P41212 whole entry): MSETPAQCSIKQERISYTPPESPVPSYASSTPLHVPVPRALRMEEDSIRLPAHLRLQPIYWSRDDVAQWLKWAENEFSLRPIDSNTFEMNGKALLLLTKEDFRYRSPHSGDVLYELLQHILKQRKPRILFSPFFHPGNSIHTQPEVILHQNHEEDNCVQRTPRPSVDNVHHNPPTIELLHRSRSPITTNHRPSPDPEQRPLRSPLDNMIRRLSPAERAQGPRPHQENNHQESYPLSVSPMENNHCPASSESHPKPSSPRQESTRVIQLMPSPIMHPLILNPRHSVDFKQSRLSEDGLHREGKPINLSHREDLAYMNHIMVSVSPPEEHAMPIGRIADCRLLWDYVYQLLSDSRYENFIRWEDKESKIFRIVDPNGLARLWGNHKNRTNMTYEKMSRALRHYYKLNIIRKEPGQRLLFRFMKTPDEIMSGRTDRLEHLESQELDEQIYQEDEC
Method in brief: as §1

Sequence	binding signal (FEV)	binding signal (ETV5)	binding signal (HSF1)	binding signal (SPIC)	binding signal (ELF4)	binding signal (ELK4)	binding signal (ETV2)	binding signal (ELF3)	binding signal (CRX)	binding signal (ETV1)	binding signal (ERF)	binding signal (ETV3L)	binding signal (ETS2)	binding signal (SPDEF)	binding signal (ETV7)	binding signal (ELF5)	binding signal (ETV3)	binding signal (ETV6)
ATCTTG	1.33 fold enrichment (6-mer frequency, TF over GST control)	1.2 fold enrichment (6-mer frequency, TF over GST control)	1.43 fold enrichment (6-mer frequency, TF over GST control)	1.39 fold enrichment (6-mer frequency, TF over GST control)	1.33 fold enrichment (6-mer frequency, TF over GST control)	1.39 fold enrichment (6-mer frequency, TF over GST control)	1.35 fold enrichment (6-mer frequency, TF over GST control)	1.5 fold enrichment (6-mer frequency, TF over GST control)	1.54 fold enrichment (6-mer frequency, TF over GST control)	1.25 fold enrichment (6-mer frequency, TF over GST control)	1.29 fold enrichment (6-mer frequency, TF over GST control)	1.31 fold enrichment (6-mer frequency, TF over GST control)	1.33 fold enrichment (6-mer frequency, TF over GST control)	1.27 fold enrichment (6-mer frequency, TF over GST control)	1.24 fold enrichment (6-mer frequency, TF over GST control)	1.23 fold enrichment (6-mer frequency, TF over GST control)	1.37 fold enrichment (6-mer frequency, TF over GST control)	1.18 fold enrichment (6-mer frequency, TF over GST control)
ATTGTT	1.52 fold enrichment (6-mer frequency, TF over GST control)	1.57 fold enrichment (6-mer frequency, TF over GST control)	1.63 fold enrichment (6-mer frequency, TF over GST control)	1.45 fold enrichment (6-mer frequency, TF over GST control)	1.41 fold enrichment (6-mer frequency, TF over GST control)	1.4 fold enrichment (6-mer frequency, TF over GST control)	1.57 fold enrichment (6-mer frequency, TF over GST control)	1.49 fold enrichment (6-mer frequency, TF over GST control)	1.55 fold enrichment (6-mer frequency, TF over GST control)	1.47 fold enrichment (6-mer frequency, TF over GST control)	1.65 fold enrichment (6-mer frequency, TF over GST control)	1.55 fold enrichment (6-mer frequency, TF over GST control)	1.47 fold enrichment (6-mer frequency, TF over GST control)	1.46 fold enrichment (6-mer frequency, TF over GST control)	1.47 fold enrichment (6-mer frequency, TF over GST control)	1.36 fold enrichment (6-mer frequency, TF over GST control)	1.56 fold enrichment (6-mer frequency, TF over GST control)	1.51 fold enrichment (6-mer frequency, TF over GST control)
